Results: PubChem BioAssay (NCATS)
Records with an inconclusive call do not appear. Calls of active or inactive are those of the source. Calls come from the whole dose curve; as a rule, active = well fitted inhibition curve with a large enough effect; inconclusive = small, poorly fitted or top-dose-only effect; inactive = flat fitted curve, though single readings scatter.

Legend:
HEK293 = experiment: Cytotoxic Profiling of Annotated Libraries Using Quantitative High-Throughput Screening (AID 1296008); details: Five cell lines viability, CellTiter-Glo ATP luminescence, 48-72 h; max response: stronger effect = lower value; note: potency is the fitted concentration of half-maximal effect; for max response: % is set by controls: 0 for no effect and ±100 for the full control effect
Procedure, shortened: (§1)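 Compounds were pin-transferred onto cells and incubated 48 or 72 hr at 37 degree Celsius, 95% humidity. CellTiter-Glo was added, plates sat 10 min at room temperature, then ATP-coupled luminescence was imaged as the viability read-out.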

HaCat [1] = experiment: as above; details: Five cell lines viability, CellTiter-Glo ATP luminescence, 48-72 h; max response: stronger effect = lower value
Procedure, shortened: as §1

KB-3-1 = experiment: as above; details: Five cell lines viability, CellTiter-Glo ATP luminescence, 48-72 h; max response: stronger effect = lower value
Procedure, shortened: as §1

NIH3T3 = experiment: as above; details: Five cell lines viability, CellTiter-Glo ATP luminescence, 48-72 h; max response: stronger effect = lower value
Procedure, shortened: as §1

HACAT [2] = experiment: qHTS assay to identify novel small-molecules to repurpose for Merkel cell carcinoma treatment (AID 1296009); details: MCC and control cell lines, CellTiter-Glo viability, 72 h; series mostly up to 44.8 µM
Procedure, shortened: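 qHTS format: cells treated with library compounds in DMSO across 8 (NPC) or 11 (MIPE) concentrations. Readout after 72 hr at 37 degree celsius was CellTiter-Glo luminescence.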
Note: nearly all actives have a fitted effect of over 60% in size.

OCC1OC(Oc2cc(O)cc(/C=C/c3ccc(O)cc3)c2)C(O)C(O)C1O (configuration not stated)
inactive: max response (HEK293) 2.65% | outcome (HaCat [1]) | max response (KB-3-1) 5.61% | max response (NIH3T3) -0.337%

NC1CCCCN(c2c(F)cc3c(=O)c(C(=O)O)cn(C4CC4)c3c2Cl)C1 (configuration not stated)
inactive: max response (HEK293) -12.1% | max response (HaCat [1]) 0.186% | max response (KB-3-1) -4.74% | max response (NIH3T3) 1.34%

CC(C)=CCC[C@](C)(O[C@@H]1O[C@H](CO[C@@H]2O[C@H](CO)[C@@H](O)[C@H](O)[C@H]2O)[C@@H](O)[C@H](O)[C@H]1O)C1CC[C@]2(C)[C@@H]1[C@H](O)CC1[C@@]3(C)CC[C@H](O[C@@H]4O[C@H](CO)[C@@H](O)[C@H](O)[C@H]4O[C@@H]4O[C@H](CO)[C@@H](O)[C@H](O)[C@H]4O)C(C)(C)[C@@H]3CC[C@]12C (some centres not stated)
inactive: max response (HEK293) 0.0713% | max response (HaCat [1]) 3.42% | max response (KB-3-1) -1.36% | max response (NIH3T3) 4.71%

CC1(C)CC[C@]2(C(=O)O[C@@H]3O[C@H](CO)[C@@H](O)[C@H](O)[C@H]3O)CC[C@]3(C)C(=CCC4[C@@]5(C)CC[C@H](O[C@@H]6O[C@H](C(=O)O)[C@@H](O)[C@H](O)[C@H]6O)C(C)(C)C5CC[C@]43C)C2C1 (some centres not stated)
inactive: max response (HEK293) -5.49% | outcome (HaCat [1]) | max response (KB-3-1) 6.58% | max response (NIH3T3) -3.14% | outcome (HACAT [2]) inactive [at 9.27 µM]

CC(C)(O)C1CCC(C)(C2CCC3(C)C4CCC5C(C)(C(=O)OC6OC(CO)C(O)C(O)C6O)C(O)CC(O)C56CC46CCC23C)O1 (configuration not stated)
inactive: max response (HEK293) 0.689% | outcome (HaCat [1]) | max response (KB-3-1) -9.11% | max response (NIH3T3) -1.85% | Potency (HACAT [2])

C[C@@H]1O[C@@H](O[C@@H]2[C@@H](O)[C@H](O[C@H]3CC[C@@]4(C)C(CC[C@]5(C)C4CC=C4[C@@H]6CC(C)(C)CC[C@]6(C(=O)O[C@@H]6O[C@H](CO)[C@@H](O)[C@H](O)[C@H]6O)CC[C@]45C)C3(C)C)O[C@H](C(=O)O)[C@H]2O)[C@H](O)[C@H](O)[C@H]1O (some centres not stated)
inactive: max response (HEK293) 3.46% | outcome (HaCat [1]) | max response (KB-3-1) 4.23% | max response (NIH3T3) 4.82% | outcome (HACAT [2]) inactive [at 9.27 µM]

CC(C)c1cc(C(=O)N2CC[C@H](NC(=O)C3CC3)C2)n[nH]1
inactive: max response (HEK293) -6.43% | outcome (HaCat [1]) | max response (KB-3-1) -1.18% | max response (NIH3T3) -25.5% | Potency (HACAT [2])

CC(C)O[C@@H]1O[C@H](CO)[C@@H](O)[C@H](O)[C@H]1O
inactive: max response (HEK293) 1.2% | max response (HaCat [1]) 4.48% | max response (KB-3-1) 2% | max response (NIH3T3) 4.22%

C=CC1C(OC2OC(CO)C(O)C(O)C2O)OC=C(C(=O)OC)C1CC(=O)OCC1C(C)C(O)CC1C(CO)COC(=O)CC1C(C(=O)O)=COC(OC2OC(CO)C(O)C(O)C2O)/C1=C\C (configuration not stated)
inactive: max response (HEK293) 0.0453% | outcome (HaCat [1]) | outcome (KB-3-1) | max response (NIH3T3) -19.3% | outcome (HACAT [2]) inactive [at 9.27 µM]

COC(=O)C1=CO[C@@H](O[C@@H]2O[C@H](CO)[C@@H](O)[C@H](O)[C@H]2O)[C@@H]2C(COC(C)=O)=C[C@H](O)[C@H]12
inactive: max response (HEK293) -2.65% | outcome (HaCat [1]) | outcome (KB-3-1) | outcome (NIH3T3) | Potency (HACAT [2])

C(#Cc1nc2ncccc2nc1OCCN1CCCC1)c1ccccc1
active: Potency (HEK293) 1.84 µM | Potency (HaCat [1]) 5.8 µM | Potency (KB-3-1) 8.2 µM | Potency (NIH3T3) 5.17 µM

CC1OC(OC2C(C)OC(OC3C(O)C(CO)OC(O[C@H]4CC[C@@]5(C)C(CC[C@]6(C)C5CC=C5C7[C@@H](C)[C@H](C)CC[C@]7(C(=O)O)CC[C@]56C(=O)O)C4(C)C)C3O)C(O)C2O)C(O)C(O)C1O (some centres not stated)
inactive: max response (HEK293) -6.08% | outcome (HaCat [1]) | max response (KB-3-1) 9.21% | outcome (NIH3T3) | outcome (HACAT [2]) inactive [at 9.27 µM]

CC1=C2C3OC(=O)C(C)C3(O)CCC2(C)CCC1O (configuration not stated)
inactive: max response (HEK293) -8.27% | max response (HaCat [1]) -12.8% | max response (KB-3-1) 5.71% | max response (NIH3T3) -16.2%

CC1(C)CC[C@]2(C(=O)O[C@@H]3O[C@H](CO)[C@@H](O)[C@H](O)[C@H]3O)CC[C@]3(C)C(=CCC4[C@@]5(C)C[C@@H](O)[C@H](O)[C@](C)(C(=O)O)C5CC[C@]43C)C2C1O (some centres not stated)
inactive: max response (HEK293) -1.42% | max response (HaCat [1]) 1.77% | max response (KB-3-1) -4.21% | max response (NIH3T3) -9.14%

CCC(C)C(=O)OC1CC(O)C23C4OCC5(C(O)CC2C1(C)C(O)O4)C3C(=O)C(O)C1(C)C(O)(c2ccoc2)CC2OC251 (configuration not stated)
active: Potency (HEK293) 1.72 µM | Potency (HaCat [1]) 4.85 µM | Potency (KB-3-1) 0.968 µM | Potency (NIH3T3) 3.06 µM
